The values below come from ChEMBL document CHEMBL4888484, “Replenishing the malaria drug discovery pipeline: Screening and hit evaluation of the MMV Hit Generation Library 1 (HGL1) against asexual blood stage Plasmodium falciparum ,using a nano luciferase reporter read-out” (2022).

Structures are written as SMILES. About 410 (8.5%) of roughly 4,800 compounds showed an effect of 50% or more. For the sample, strong results were picked, then their nearest neighbours and some compounds at random.

The assay has as its system Plasmodium falciparum. Put plainly: Confirmatory screen in NF54 pLDH assay, in single point, at 2uM, 72h. The class given is functional, Erythrocyte. The conditions noted are these: timepoint 72 hour.
For the compound `O=C1[C@@H]2CCCN2C(=O)N1Cc1ccnc(OC2CCOCC2)c1`, the “% Inhibition” value is given as -11%.
Under `O=C(Cn1cnc2cc3c(cc21)OCCCO3)Nc1ccc(F)cc1` stands 13%; under `C=CCNC(=O)CCC(=O)NCc1ccco1`, 13%.
As for `O=C(N[C@@H](N1CCOCC1)C(Cl)(Cl)Cl)c1ccccc1Cl`, the figure is 8%; as for `O=C(NC1CCCC1)N1CCN(c2nc3cccnc3n(Cc3ccccc3)c2=O)CC1`, 8%.
As for `CN(C)c1ccc(C(=O)N2CC[C@H]3NC(=O)N(Cc4ccccc4)C(=O)[C@H]32)cc1`, the figure is -5%; as for `O=C(NCc1ccncc1)c1ccco1`, -2%; as for `Nc1cc(F)c(Br)cc1Cl`, 7%.
Take `N=C1CCCN1c1c(Cl)cccc1Cl`: the “% Inhibition” value came out at 5%.
Under `Cc1cc2ncn(CN3CC[C@@H](NC(=O)OC(C)(C)C)C3)c2cc1C` stands -7%; under `O=c1nc2n(nc1-c1ccccc1)C1(CCC1)Nc1ccccc1-2`, 60%.
On to `Cc1cccc(NC(=O)c2cc(Cl)c[nH]2)n1`, for which the “% Inhibition” value is listed as 6%.
Under `Cc1ccc(/C=C(\C(=O)NC[C@H]2CCCO2)n2ccccc2=O)cc1` stands 12%; under `CC(C)(C)OC(=O)Cn1cc(CO)nn1`, 10%.
Under `CCc1sc(N(C(=O)CCc2ccccc2)c2ccc(C)cc2C)nc1-c1ccc(OC)cc1` stands 9%.
On to `Cc1cccc(CNC(=O)NC2CCOC2c2ccc(Cl)cc2)n1` (stereo not given), for which the “% Inhibition” value is -15%.
Consider `CN1C(=O)N(c2cc(Cl)cc(Cl)c2)C(=O)[C@]12CN(c1ccc(C(=O)O)cn1)C[C@H]2c1ccc(C#N)cc1`, for which the “% Inhibition” value is listed as 15%.
Turning to `O=C(Nc1nncs1)NC(C1CC1)C1CC1`, the “% Inhibition” value came out at 5%.
As for `CCOc1cc(CNC2CCN(C(C)=O)CC2)ccc1OCc1c(F)cccc1Cl`, the figure is 13%.
Consider `C[C@@H](CN)N(C)c1ccnc2cc(Br)cnc12`, for which the “% Inhibition” value is 96%.
In the case of `Cc1cc(C)n(CCC(=O)N2CC[C@H](c3nc(C4CCOCC4)no3)C2)n1`, the “% Inhibition” value was 9%.
As for `O=C(CCOCC(F)(F)F)Nc1ccc2c(c1)C(=O)NC2`, the figure is -5%; as for `CCOc1ccc(C2c3[nH]c4ccccc4c3C[C@H]3C(=O)N(C4CCN(Cc5ccccc5)CC4)CC(=O)N23)cc1OC` (stereo not given in full), 79%.
Under `c1cn2cnnc2c(N(CC2CC2)CC2CC2)n1` stands -5%; under `CNCc1cc(OC)c(OC)cc1Cl`, 11%.
Under `COc1ccc(CCNCC(=O)Nc2c3c(nc4ccccc24)N(C)CC3)cc1OC` stands 6%; under `Cc1nc([C@@H](NC(=O)c2cc(Cl)cn2C)c2cnn(C)c2)no1`, -10%; under `O=C(Cn1cccn1)Nc1cccc(S(=O)(=O)N2CCCC2)c1`, -8%.
As for `Cc1ccc(S(=O)(=O)Nc2c(S(=O)(=O)c3ccc(C)cc3)c3nc4ccccc4nc3n2C[C@H]2CCCO2)cc1`, the “% Inhibition” value amounted to 8%.
`CCN1CCN(CC(=O)N2N=C(c3ccc(C)c(C)c3)C[C@H]2c2cccn2C)CC1`: the “% Inhibition” value stood at 2%.
As for `O=C(Nc1cccc(Cl)c1)c1ccc(-c2cnc(N3CCCC3)nc2)cc1`, the figure is -19%; as for `COc1cc(C(=O)Nc2scnc2C)cc(OC)c1OC`, 7%.
As for `COc1nc(NC2CCS(=O)(=O)CC2)ncc1F`, the “% Inhibition” value is on record as 77%.
Turning to `CCCCn1c(N)c(N(Cc2ccccc2OC)C(=O)c2ccoc2C)c(=O)[nH]c1=O`, the “% Inhibition” value was -22%.
With `Cc1ccc(CCC(=O)N2CC[C@H](C)S(=O)(=O)CC2)s1`, the “% Inhibition” value is on record as 9%.
Turning to `Cc1cccc(NC(=O)CCC(=O)OCC(F)(F)C(F)F)c1C`, the “% Inhibition” value stood at 1%.
Under `Cc1ccc(S(=O)(=O)Nc2c(S(=O)(=O)c3ccccc3)c3nc4ccccc4nc3n2CCc2ccccc2)cc1` stands 100%.
Regarding `O=C1C2CC2C(=O)N1Cc1ccccc1` (stereo not given), the “% Inhibition” value was 10%.
Take `Cc1ccc(S(=O)(=O)N2CCC[C@H](C(=O)NCc3cccc(NC(=O)N4CCCC4)c3)C2)s1`: the “% Inhibition” value is reported as 8%.
Regarding `CCCc1ccc(OCCNC(=O)C2CCCC2)cc1`, the “% Inhibition” value is on record as 3%.
As for `Cc1cc(C)nc(N[C@H](c2ccc(F)cc2)c2cc(C)sc2NC(=O)c2ccccc2)n1`, the “% Inhibition” value was 6%.
Take `Nc1c(-c2ccc(F)cc2)nsc1C(=O)NC1CCN(Cc2ccccc2)CC1`: the “% Inhibition” value is given as 8%.
Under `CCCN1C(=O)c2ccccc2N2C(=O)CC[C@@]12C(=O)Nc1ccc(OC)cc1` stands 92%; under `O=C(CN1CCOCC1)N1CCN(CCCOc2ccccc2)CC1`, 9%.
As for `COc1ccc(Nc2ncc(Cc3ccccc3C)s2)cc1`, the “% Inhibition” value came to 4%.
As for `O=C([C@@H]1CCCN1c1ncc(C(F)(F)F)cc1Cl)N1Cc2ccccc2C1`, the figure is -18%.
Under `O=S(=O)(c1ccc(Cl)cc1)N1CCC(c2cc(-c3cccc(C(F)(F)F)c3)[nH]n2)CC1` stands 0%.
Under `CC1CCN(C[C@H](O)C(F)(F)F)CC1` stands 5%; under `Cc1ccc(S(=O)(=O)c2c(NS(=O)(=O)c3ccc(F)cc3)n(CCc3ccccc3)c3nc4ccccc4nc23)cc1`, 103%; under `COc1ccc(NC(=O)Cn2cnc3nc(N4CCOCC4)ncc3c2=O)cc1`, 15%.
As for `Cc1ccc(S(=O)(=O)N(CC(=O)N[C@@H](C)c2ccccc2)c2cccc(Br)c2)cc1`, the “% Inhibition” value worked out at 11%.
Under `COc1ccnc(NCc2ccc(N3CCOCC3)cc2)n1` stands 10%; under `C[C@H](Nc1nc(N2CCCCC2)nc2ccccc12)c1ccccc1`, -6%.
As for `O=S(=O)(c1ccc(Br)o1)N1CCCC[C@H]1c1ncc[nH]1`, the “% Inhibition” value is on record as -20%.
As for `Cc1cccc2ncnc(N(C)[C@@H](C)Cc3ccc(O)cc3)c12`, the figure is 84%.
With `Cc1cc(C)cc(-n2c(=O)c3sccc3n(CC(=O)NCc3ccccc3Cl)c2=O)c1`, the “% Inhibition” value is on record as -17%.
Take `Cc1ccc2c(c1)CCCN2S(=O)(=O)c1ccc2ccccc2c1`: the “% Inhibition” value was -7%.
Under `CCOC(=O)COc1cc(N)c(F)cc1Cl` stands -9%; under `OC[C@H]1CCc2nnc(C(F)F)n2C1`, 11%; under `CC(Oc1ccc2c(c1)C(c1ccccc1)N(Cc1ccccc1F)CC2)C(=O)NC1CC1` (stereo not given), 50%.
In the case of `CN([C@H]1CCc2nn(CC3CC3)c(=O)n2CC1)S(=O)(=O)c1ccccc1C(F)(F)F`, the “% Inhibition” value was 1%.
Take `c1ccc2c[n+](Cc3ccc4ccccc4n3)ccc2c1`: the “% Inhibition” value is 47%.
Under `Oc1ccccc1CNc1cccc2cccnc12` stands 97%.
For the compound `COC1CCCCC1NC(=O)c1ccc(-c2noc(C(F)(F)F)n2)cc1` (stereo not given), the “% Inhibition” value came to 8%.
Under `O=C(Cc1c(Cl)cccc1Cl)N1CC[C@]2(CCOC2)C1` stands -19%; under `CCOC(=O)[C@@H]1C(=O)Nc2cc(OC)ccc21`, 9%.
For the compound `CC1CCC2C(CCC(C)N2C(=O)c2cc3nc4c(c(C(F)(F)F)n3n2)CCc2ccccc2-4)C1` (stereo not given), the “% Inhibition” value is listed as 1%.
Under `N#CC(c1ccc(Cl)cc1)N1N=C(c2ccccc2)CC1c1ccccc1` (stereo not given) stands 10%.
As to `Cc1cc(=O)[nH]c(-n2nc(C3CC3)cc2NC(=O)c2ccc(C(C)(C)C)cc2)n1`, the “% Inhibition” value turned out to be 52%.
As for `O=C(NCCc1cccs1)c1cnn2c(-c3ccc4c(c3)OCO4)ccnc12`, the figure is -8%; as for `Cc1cc(-c2ccccc2)cc(-c2ccccc2)c1-c1cc(-c2ccccc2)cc(-c2ccccc2)n1`, -3%; as for `O=S(=O)(C1CC1)N1CC[C@H](CO)C1`, 0%.
On to `Cc1ccc2nc3c(c(N)c2c1)CCCCN3C`, for which the “% Inhibition” value is reported as -20%.
Consider `CCc1cc(C(=O)N2CCCCC2)c2c(C)nn(-c3ccc(OC)cc3)c2n1`, for which the “% Inhibition” value is 10%.
Under `CCOC(=O)CNc1ccc(F)c(Cl)c1` stands -3%; under `COc1ccccc1N1CCN(CC(=O)Nc2c3c(nc4ccccc24)N(c2cccc(C)c2)CC3)CC1`, -24%.
Regarding `O=C(CN1CCC[C@H]1C1CCCC1)NCC1CCCCC1`, the “% Inhibition” value was 61%.
Under `O=C1c2ccccc2C(=O)N1CCc1csc(Cn2cncn2)n1` stands 10%; under `CCN(CC)c1ccc(NS(=O)(=O)c2cc(S(=O)(=O)c3ccc(Cl)c(S(=O)(=O)Nc4ccc(N(CC)CC)cc4)c3)ccc2Cl)cc1`, 5%; under `CCOc1cc(Cl)ccc1C(=O)NC1CCN(C[C@H]2CCOC2)CC1`, 5%.
As for `CCn1cnc2c(N3CCC[C@H](c4ccncc4)C3)ncnc21`, the figure is 77%.
Under `O=C1CN(C(=O)C2CC2c2ccccc2C(F)(F)F)CCN1` (stereo not given) stands -4%.
Take `O=C(Nc1ccccc1)C1=NN(CC(=O)N2CCCCC2)C(=O)CC1`: the “% Inhibition” value turned out to be -1%.
Consider `COc1ccc(NC(=O)c2cc(C3CC3)nc3onc(C4CC4)c23)cc1Cl`, for which the “% Inhibition” value is reported as -4%.
As to `Cc1ccc(-c2c[n+](-c3ccc(OC(F)F)cc3)c3n2CCCCC3)cc1`, the “% Inhibition” value was found to be 60%.
Under `CO/C(=N/C(=O)c1cccc(OC)c1)N[C@H]1CCCc2ccccc21` stands -9%; under `N#Cc1cccc(-c2n[nH]c3c2CN(c2ccc(-c4ccccc4)nn2)CC3)c1`, 100%.
With `Cc1ccc(Nc2c(C(=O)NCc3ccc(F)cc3)cnc3c2c(C)nn3C)cc1`, the “% Inhibition” value is -5%.
Turning to `COc1ccc(CNC(=O)Nc2ccc3c(c2)N(C(=O)c2ccccc2)CCC3)cc1OC`, the “% Inhibition” value is listed as 11%.
Under `Cc1nnc2sc(-c3cnn(-c4ccccn4)c3C(F)(F)F)nn12` stands -4%; under `Cn1c(-c2ccc(Cl)c(Cl)c2)c[n+](CC(=O)c2ccc(-c3ccccc3)cc2)c1N`, 9%; under `Cc1cccc(CN(Cc2cccc(C)n2)C[C@H]2CCCCO2)n1`, 90%.
As for `COc1ccc(-n2nc(C(=O)N3CCN(c4ncccn4)CC3)c(=O)cc2OC)cc1`, the figure is -29%.
With `Cc1ccc(O)c(CNc2ccc3c(c2)OCC3(C)C)n1`, the “% Inhibition” value worked out at -19%.
As for `COc1ccc(CC(=O)NCc2nnc3n2CCC3)cc1`, the figure is 9%.
In the case of `COc1cc(-c2nc3ccccc3s2)ccc1OCc1cccc2ccccc12`, the “% Inhibition” value worked out at 0%.
Under `O=C(N[C@H](c1ccccc1)C1CC1)C(c1ccccc1)c1ccccc1` stands 11%.
As for `O=C(Nc1ccc(N2CCOCC2)cc1)Nc1ccc(F)cc1F`, the figure is 7%; as for `CC(=O)N[C@@H]1CN(Cc2nccn2Cc2ccccc2)C[C@H]1c1nccn1C`, 12%.
As for `C[C@@H]1CN(C(=O)NCCc2ccc(C(F)(F)F)cn2)C[C@H](C)O1`, the figure is 6%.
